Unmarked numbers belong to inactive results. For some assays here: Measured potencies and affinities stand elsewhere. Calls of active or inactive are those of the source. Unless noted, no rule for the calls is given here.
Legend:
[1] = antimalarial activity against Dd2 strain (AID 2302;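 active = growth inhibition above 50% at the single 2 µM test dose, taken to imply half-maximal potency below 2 µM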;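 also: 0% = DMSO untreated growth and 100% = chloroquine plus artemisinin killed control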); conditions: P. falciparum Dd2 in RBCs, LDH growth readout, 72 h; at 2 µM; hits give high values
[2] = human hepatoma cell viability loss – ATP luminescence, cytotoxicity control for P. falciparum antimalarial project, primary screen (AID 2303;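 active = inhibition above 50%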;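 also: 0% = DMSO wells and 100% = digitonin-killed cells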); conditions: HepG2 viability, 24-48 h, at 10 µM, hits give high values
[3] = biological target: L-lactate dehydrogenase (Plasmodium falciparum (isolate CDC / Honduras)) (UniProt Q27743); experiment: PfLDH activity inhibition – cell lysate, 3D7 strain, counter-screen for P. falciparum growth inhibition project (AID 2304);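 also: 0% = vehicle and 100% = reference inhibitor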; conditions: P. falciparum 3D7 crude extract, LDH APAD/NBT absorbance; at 2 µM; hits give high values
[4] = inhibition of 3D7 malaria parasite growth – strain 3D7 (AID 2306);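 also: 0% = DMSO wells and 100% = chloroquine plus artemisinin control wells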; conditions: P. falciparum 3D7 erythrocytic growth, LDH absorbance, 72 h; at 2 µM; hits give high values
[5] = biological target: Calcium-dependent protein kinase 1 (Plasmodium falciparum (isolate 3D7)) (UniProt P62344); experiment: PfCDPK1 kinase inhibitors, biochemical, TCAMS library (AID 1159585; cut-off not given, nearly all actives have IC50 up to about 0.98 µM;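 also: inhibitors leave more ATP so luminescence rises with inhibition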); conditions: recombinant PfCDPK1, Kinase-Glo ATP depletion luminescence
[6] = biological target: Plasmodium falciparum protein kinase 6 (PK6, PF3D7_1337100) (UniProt Q8IDW1); experiment: PfPK6 kinase inhibitors, biochemical, TCAMS library (AID 1159586); conditions: recombinant PfPK6, Kinase-Glo ATP depletion luminescence
[7] = biological target: Protein kinase 7 (PK7), Plasmodium falciparum 3D7 (PF3D7_0213400) (UniProt Q7YTF7); experiment: inhibition of Plasmodium PK7 catalytic activity – biochemical, TCAMS antimalarial set, Kinase-Glo luminescence (AID 1159587); conditions: recombinant PfPK7, Kinase-Glo ATP depletion luminescence
[8] = biological target: Calcium-dependent protein kinase 4 (Plasmodium falciparum (isolate 3D7)) (UniProt Q8IBS5); experiment: PfCDPK4 kinase inhibitors, biochemical, TCAMS library (AID 1159588; cut-off not given, nearly all actives have IC50 up to about 0.91 µM); conditions: recombinant PfCDPK4, Kinase-Glo ATP depletion luminescence
Sequence of Calcium-dependent protein kinase 4 (Plasmodium falciparum (isolate 3D7)) (Q8IBS5 whole entry, looked up): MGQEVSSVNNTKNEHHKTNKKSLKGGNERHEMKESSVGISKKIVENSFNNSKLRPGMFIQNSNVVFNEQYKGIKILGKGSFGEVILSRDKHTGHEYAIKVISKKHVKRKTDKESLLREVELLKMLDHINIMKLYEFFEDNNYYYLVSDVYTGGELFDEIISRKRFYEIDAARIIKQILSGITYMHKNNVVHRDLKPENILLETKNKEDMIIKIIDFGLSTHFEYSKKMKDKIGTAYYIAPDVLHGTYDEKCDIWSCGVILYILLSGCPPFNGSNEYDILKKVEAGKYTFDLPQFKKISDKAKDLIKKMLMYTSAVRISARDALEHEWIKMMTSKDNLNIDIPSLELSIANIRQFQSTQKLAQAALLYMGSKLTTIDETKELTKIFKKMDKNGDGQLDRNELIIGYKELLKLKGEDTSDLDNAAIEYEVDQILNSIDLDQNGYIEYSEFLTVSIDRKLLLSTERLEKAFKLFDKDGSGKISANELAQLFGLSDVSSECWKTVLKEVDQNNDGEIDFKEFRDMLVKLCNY

Sequence of L-lactate dehydrogenase (Plasmodium falciparum (isolate CDC / Honduras)) (Q27743 whole entry, looked up): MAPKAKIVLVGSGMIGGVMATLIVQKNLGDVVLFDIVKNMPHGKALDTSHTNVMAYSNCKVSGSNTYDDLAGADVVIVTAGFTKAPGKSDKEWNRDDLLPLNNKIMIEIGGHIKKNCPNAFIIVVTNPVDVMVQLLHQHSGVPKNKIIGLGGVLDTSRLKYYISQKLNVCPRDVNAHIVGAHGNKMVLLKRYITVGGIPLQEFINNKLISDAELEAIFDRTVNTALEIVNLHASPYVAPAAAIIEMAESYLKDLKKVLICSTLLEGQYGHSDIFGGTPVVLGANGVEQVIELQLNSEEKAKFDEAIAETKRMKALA
Sequence of Plasmodium falciparum protein kinase 6 (PK6, PF3D7_1337100) (Q8IDW1 1-305): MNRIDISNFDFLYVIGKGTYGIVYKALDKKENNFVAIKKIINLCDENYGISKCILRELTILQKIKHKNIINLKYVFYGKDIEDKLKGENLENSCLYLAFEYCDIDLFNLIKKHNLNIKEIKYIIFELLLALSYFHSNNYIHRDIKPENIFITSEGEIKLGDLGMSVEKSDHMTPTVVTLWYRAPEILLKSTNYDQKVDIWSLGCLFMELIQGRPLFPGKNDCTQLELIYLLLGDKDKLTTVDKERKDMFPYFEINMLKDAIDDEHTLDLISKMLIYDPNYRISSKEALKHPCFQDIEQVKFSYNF
Sequence of Calcium-dependent protein kinase 1 (Plasmodium falciparum (isolate 3D7)) (P62344 whole entry, looked up): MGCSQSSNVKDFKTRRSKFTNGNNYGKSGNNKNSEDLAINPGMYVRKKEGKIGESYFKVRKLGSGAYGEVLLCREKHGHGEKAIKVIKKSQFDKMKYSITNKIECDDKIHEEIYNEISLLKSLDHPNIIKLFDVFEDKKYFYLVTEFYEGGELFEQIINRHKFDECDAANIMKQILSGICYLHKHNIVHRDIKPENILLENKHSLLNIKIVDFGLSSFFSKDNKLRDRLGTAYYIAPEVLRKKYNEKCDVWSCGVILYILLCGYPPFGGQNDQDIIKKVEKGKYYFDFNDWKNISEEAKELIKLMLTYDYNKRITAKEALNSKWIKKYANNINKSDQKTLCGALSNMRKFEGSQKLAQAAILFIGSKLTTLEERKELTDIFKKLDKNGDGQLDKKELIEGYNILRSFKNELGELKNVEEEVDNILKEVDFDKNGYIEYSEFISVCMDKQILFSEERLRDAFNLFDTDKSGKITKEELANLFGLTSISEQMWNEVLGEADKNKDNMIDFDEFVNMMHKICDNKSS
Sequence of Protein kinase 7 (PK7), Plasmodium falciparum 3D7 (PF3D7_0213400) (Q7YTF7 1-343): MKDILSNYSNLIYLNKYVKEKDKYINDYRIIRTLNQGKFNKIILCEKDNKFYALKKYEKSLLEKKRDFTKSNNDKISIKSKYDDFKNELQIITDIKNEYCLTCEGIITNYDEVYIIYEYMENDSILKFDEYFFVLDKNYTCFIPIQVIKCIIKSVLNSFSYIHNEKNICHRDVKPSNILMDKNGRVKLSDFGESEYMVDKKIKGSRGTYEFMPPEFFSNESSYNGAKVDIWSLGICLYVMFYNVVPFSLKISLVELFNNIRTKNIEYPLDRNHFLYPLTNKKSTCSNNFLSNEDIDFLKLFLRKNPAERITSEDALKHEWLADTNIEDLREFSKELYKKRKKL

Structure (SMILES) | growth inhibition [1] | inhibition [2] | inhibition [3] [%] | growth inhibition [4] | outcome [5] | outcome [6] | outcome [7] | outcome [8]
CCCN(CC)CCOC(=O)c1ccccc1 | 1% | 2% | -4 | 99% (active) | inactive | inactive | inactive | inactive
O=C(C=Cc1ccc(Cl)c(Cl)c1)NCCCCCN1CCC(CCNC(=O)/C=C/c2ccccc2)CC1 | 1% | 25% | -7 | 97% (active) | inactive | inactive | inactive | inactive
O=C(NC1CCN(Cc2ccccc2)CC1)c1cccc(-c2nc3ccc(Cl)cc3[nH]2)c1 | -1% | 6% | -3 | 98% (active) | inactive | inactive | inactive | inactive
COc1cccc2cc(C(=O)N[C@@H](CC(C)C)C(=O)NC(/C=N/NC(=O)c3ccccc3)CCc3ccccc3)oc12 (stereo not given in full) | 73% (active) | 8% | -3 | 88% (active) | inactive | inactive | inactive | inactive
CCN(CC)CCCC(C)Nc1c2ccccc2nc2ccc3ccccc3c12 (stereo not given) | 89% (active) | 24% | 1 | 100% (active) | inactive | inactive | inactive | inactive
CN(C)CCOc1ccc2[nH]c(-c3cccc(OCc4ccccc4)c3)nc2c1C#N | 86% (active) | 48% | -5 | 100% (active) | inactive | inactive | inactive | inactive
CC1(C)CN2CCCC2c2cc(NC(=O)/C=C/c3ccccc3Cl)ccc21 (stereo not given) | 76% (active) | 20% | 0 | 88% (active) | inactive | inactive | inactive | inactive
Cc1ccc(Cn2c(N3CCC(C(=O)NCc4cccs4)CC3)nc3ccccc32)cc1 | 71% (active) | -4% | -1 | 99% (active) | inactive | inactive | inactive | inactive
Cc1noc(-c2ccc(O)cc2O)c1-c1ccc2c(c1)OCCCO2 | 99% (active) | 8% | -4 | 100% (active) | inactive | inactive | inactive | inactive
O=C(CSc1nccn1C1CCCCC1)Nc1cc(C(F)(F)F)ccc1Cl | 95% (active) | 2% | -1 | 96% (active) | inactive | inactive | inactive | inactive
COc1ccc2c(-c3ccccc3)noc2c1 | 34% | -4% | -2 | 98% (active) | inactive | inactive | inactive | inactive
Oc1ccc(CCCNc2nc(NCc3ccccc3-c3ccccc3)nc(N3CCNCC3)n2)cc1 | 48% | 39% | 5 | 94% (active) | inactive | inactive | inactive | inactive
CN(c1ncc(-c2cccc(CNCc3ccccc3O)c2)cn1)C1CCCCC1 | 71% (active) | 12% | 3 | 95% (active) | inactive | inactive | inactive | inactive
CC[C@H]1CN(Cc2ccccc2Br)CC[C@H]1CCCc1ccnc2ccc(O)cc12 | 2% | 12% | -4 | 86% (active) | inactive | inactive | inactive | inactive
Cc1cc(C2CCN(CCCCNC(=O)c3ccc(-c4ccc(C#N)cc4)cc3)CC2)c(C)cc1OCCO | 68% (active) | 20% | 2 | 96% (active) | inactive | inactive | inactive | inactive
C=C[C@H]1CN(CCCCCCC)CC[C@H]1CCNc1ccnc2ccc(OC)cc12 | 81% (active) | 99% (active) | 7 | 95% (active) | inactive | inactive | inactive | inactive
COc1ccc2nccc([C@@H](O)CN3CCC(NCc4nc5c([N+](=O)[O-])cccc5[nH]4)CC3)c2c1 | 84% (active) | 13% | -2 | 101% (active) | inactive | inactive | inactive | inactive
Cc1ccccc1C1CCN(c2ccc(C(=O)NC3CC3)cn2)CC1 | 95% (active) | 17% | -2 | 95% (active) | inactive | inactive | inactive | inactive
N#Cc1ccc(CN2CCC(Oc3ccc(NC(=O)c4cccs4)cc3Cl)C2)cc1 (stereo not given) | 95% (active) | 31% | -2 | 96% (active) | inactive | inactive | inactive | inactive
CN(C)c1ccc(-c2ccc(C(=O)NC3CCN(Cc4ccc(C(C)(C)C)cc4)CC3)s2)cc1 | 59% (active) | 35% | -4 | 95% (active) | inactive | inactive | inactive | inactive

Structure (SMILES) | growth inhibition [1] | inhibition [2] | inhibition [3] [%] | growth inhibition [4] | outcome [5] | outcome [6] | outcome [7] | outcome [8]
CC(C)CNCc1ccc(-c2cccc(CNc3ccc4ncccc4c3)c2)cc1 | 31% | 29% | -2 | 96% (active) | inactive | inactive | inactive | inactive
CC(C)(C)c1ccc(CNC(=O)c2ccc(-c3nc4ccc(Cl)cc4[nH]3)cc2)cc1 | 2% | 14% | -2 | 93% (active) | inactive | inactive | inactive | inactive
CNC(=O)c1ccccc1Nc1cc(Nc2cc(OC)ccn2)ncc1Cl | 100% (active) | 69% (active) | 5 | 100% (active) | inactive | inactive | inactive | inactive
O=C(Nc1ccc2c(c1)CCN2C1CCN(Cc2cccc(C(F)(F)F)c2)C1)c1ccco1 (stereo not given) | 92% (active) | 4% | -1 | 95% (active) | inactive | inactive | inactive | inactive
CCCCOP(=O)(OCCCC)C(=Cc1ccc(O)c2ccccc12)P(=O)(OCCCC)OCCCC | 64% (active) | 1% | -6 | 84% (active) | inactive | inactive | inactive | inactive
Cc1[nH]c(C)c(-c2ccc(-c3ccccc3)nc2)c(=O)c1Br | 95% (active) | -3% | -1 | 96% (active) | inactive | inactive | inactive | inactive
CCCN1CCN(CCCNC(=O)c2cc3c(Cl)nc4ccc(C)cc4c3s2)CC1 | 27% | 18% | 0 | 97% (active) | inactive | inactive | inactive | inactive
Cc1cc(NN=Cc2cccc(F)c2)c2cc(F)ccc2n1 | 99% (active) | 7% | -1 | 101% (active) | inactive | inactive | inactive | inactive
COc1ccc(-c2cccc(NC(=O)c3ccc(Cl)cc3)c2)cc1CN1CCCN(C)CC1 | 95% (active) | 29% | -8 | 101% (active) | inactive | inactive | inactive | inactive
COc1ccc(Br)cc1/C=C/C(=O)Nc1ccc2c(c1)CCCN(C)C2 | 10% | 8% | 1 | 84% (active) | inactive | inactive | inactive | inactive
c1cc(CNCC2CCCO2)cc(-c2cccc(-c3nc4ccccc4[nH]3)c2)c1 (stereo not given) | 7% | 15% | 3 | 100% (active) | inactive | inactive | inactive | inactive
Cc1ccc2c(NN=Cc3ccc(N(C)C)cc3)cc(C)nc2c1 | 46% | -9% | 8 | 99% (active) | inactive | inactive | inactive | inactive
O=C(NCCCCCN1CCC(c2c[nH]c3ccccc23)CC1)Nc1cccc(Cl)c1 | 0% | 36% | -1 | 86% (active) | inactive | inactive | inactive | inactive
COc1ccc(NS(=O)(=O)c2ccccc2Br)cc1N1CCN(C)CC1 | 3% | 2% | -3 | 94% (active) | inactive | inactive | inactive | inactive
Cc1cc(=O)c(-c2ccc(Oc3ccc(Cl)cc3Cl)cc2)c(C)[nH]1 | 73% (active) | -1% | -2 | 93% (active) | inactive | inactive | inactive | inactive
COc1ccc(NC(=O)Nc2ccc(-c3ccccc3)cc2Cl)cc1N1CCN(C)CC1 | 30% | 40% | 0 | 90% (active) | inactive | inactive | inactive | inactive
N#CCCN1CCN(Cc2ccc(-c3cccc(-c4nc5ccc(F)cc5[nH]4)c3)cc2)CC1 | 17% | 16% | 0 | 91% (active) | inactive | inactive | inactive | inactive
Cc1cc(N[C@@H](Cc2ccccc2)C(=O)NC2CCCC2)nc(NCCCOC(C)C)n1 | 43% | -4% | -3 | 92% (active) | inactive | inactive | inactive | inactive
CC(C)(C)OC(=O)[C@H](CC(N)=O)NC(=O)c1ccc(-c2ccc(-c3nc4ccc(C(F)(F)F)cc4[nH]3)s2)cc1 | 88% (active) | 62% (active) | -2 | 94% (active) | inactive | inactive | inactive | inactive
COc1ccc2nccc([C@@H](O)CN3CCC(NC(=O)c4cc5cccnc5[nH]4)CC3)c2c1 | 6% | -8% | 2 | 94% (active) | inactive | inactive | inactive | inactive

Source: PubChem BioAssay
